Experimental data reported in PMC4552634, “A New Set of Chemical Starting Points with Plasmodium falciparum Transmission-Blocking Potential for Antimalarial Drug Discovery” (PLoS ONE, 2015).
Among all 13,000 compounds or so, about 3,200 (25%) showed an effect of 50% or more. The list shows a part of the results.

test system: P. falciparum stage V gametocytes; design: BacTiter-Glo ATP luminescence viability of purified stage V gametocytes in 384-well plates, per cent inhibition versus DMSO; details: 48 h, 5 µM; inhibitor

| Structure (SMILES) | % Inhibition [%] |
| --- | --- |
| COc1cccc(-c2[nH]c3ccccc3c2CN2CCC(c3c(C)cccc3C)CC2)c1 [TCMDC-141630] | 29.07 |
| O=c1cc(NCCCNCc2ccc(Cl)c(Cl)c2)[nH]c2cc(F)cc(F)c12 [TCMDC-139408] | -8.545 |
| CC(=O)OC[C@H]1O[C@@H](C#Cc2ccccc2)[C@H](OC(C)=O)[C@@H](OC(C)=O)[C@@H]1OC(C)=O [TCMDC-131801] | 35.52 |
| Fc1ccc2c(NN=Cc3ccccc3F)ccnc2c1 [TCMDC-142018] | 101.1 |
| COc1ccc2nc(-c3cc(-c4ccc(NC(C)=O)cc4)cnc3N)[nH]c2c1 [TCMDC-135365] | -4.081 |
| CC(C)(C)C(=O)Nc1c(-c2cc(=O)oc3cc4c(cc23)CCC4)oc2ccccc12 [TCMDC-125081] | 76.3 |
| CC(=O)Nc1ccc(-c2nc3ccc(-c4nc5ccc(NC(C)=O)cc5[nH]4)cc3[nH]2)cc1 [TCMDC-125761] | 0.4612 |
| O=C(Nc1ccccc1)N(Cc1ccc(-c2ccc(CNC3CCCC3)cc2)cc1)C1CCN(Cc2ccccc2)CC1 [TCMDC-140602] | 100.4 |
| Cc1cccc2nc(-c3ccc(-c4ccc(CNCc5ccc(S(C)(=O)=O)cc5)cc4)cc3)[nH]c12.O=C(O)C(F)(F)F [TCMDC-132905] | 55 |
| C[C@H](Cc1ccc(S(=O)(=O)c2ccc(C[C@@H](C)NC[C@H](O)c3cccc(Cl)c3)cc2)cc1)NC[C@H](O)c1cccc(Cl)c1 [TCMDC-131561] | 74.46 |
| COc1ccc(C(C(=O)NC2CCN(C[C@H](O)c3ccnc4ccc(OC)cc34)CC2)N2CCN(c3ccc([N+](=O)[O-])cc3)CC2)cc1 (stereo partly drawn) [TCMDC-140992] | -4.461 |
| COc1ccc([N+](=O)[O-])cc1N(Cc1ccccc1-c1ccccc1)S(=O)(=O)c1ccc(C(F)(F)F)cc1 [TCMDC-141595] | -1.284 |
| CCc1cn2c3c(cc(C(=O)N[C@@H](Cc4ccccc4)[C@H](O)CNCc4ccccc4C)cc13)N(C)S(=O)(=O)CC2 [TCMDC-135922] | -22.32 |
| CC[C@H]1CN2CC[C@@H]1C[C@H]2[C@H](O)c1cc(N2CCC(O)(c3ccccc3)CC2)nc2ccc(OC)cc12 [TCMDC-141438] | 44.1 |
| O=C(O)C(F)(F)F.O=C1CCCN1CCCNCc1cccc(-c2ccc(-c3nc4ccccc4[nH]3)s2)c1 [TCMDC-132749] | 78.47 |
| CC(C)(C)C1CC(=O)CC2C(=O)N(C3CCCCC3)C(=O)C21 (stereo not drawn) [TCMDC-139129] | -1.455 |
| O=C(Nc1cccc(-c2cc3ccccc3[nH]2)c1)C1CCN(Cc2ccccc2O)CC1 [TCMDC-124628] | -2.419 |
| CCn1c(O)c(N=NC(=S)N2CCCC2)c2ccccc21 [TCMDC-138077] | 9.29 |
| O=C(NC1CC1)c1ccc(N2CCC(Cc3ccccc3)CC2)nc1 [TCMDC-134591] | 24.62 |
| CCc1cc(I)c2c(c1)C(NCCCNc1cc(=O)c3ccccc3[nH]1)CCN2 (stereo not drawn) [TCMDC-140023] | -10.14 |
| CNC(=O)c1cc(S(=O)(=O)N2CCN(c3ccccn3)CC2)cs1 [TCMDC-124847] | 78.13 |
| CCNc1cc(C(=O)N[C@@H](Cc2ccccc2)[C@H](O)CNC2(C)CCCCC2)cc(N2CCCCS2(=O)=O)c1 [TCMDC-134703] | 93.77 |
| CCCNC[C@@H](O)[C@H](Cc1ccccc1)NC(=O)c1cc(NCC)cc(N2CCCC2=O)c1 [TCMDC-138890] | 18.6 |

| Structure (SMILES) | % Inhibition [%] |
| --- | --- |
| CC(=O)C1(c2ccccc2)CCN(CCC2(c3ccc(Cl)c(Cl)c3)CN(C(=O)Nc3cc(F)cc(F)c3)CCO2)CC1 (stereo not drawn) [TCMDC-135332] | -16.09 |
| CN(C)Cc1cccc(-c2cnc(N)c(-c3nc4ccc(S(C)(=O)=O)cc4[nH]3)c2)c1 [TCMDC-133721] | 43.08 |
| O=C(NC1CCN(CCN2CCc3ccccc3CC2)CC1)c1ccc(-c2ccc(C(F)(F)F)cc2)cc1 [TCMDC-138831] | -7.885 |
| O=C(/C=C/c1ccc(Cl)c(Cl)c1)NCCCCN1CCCN(C(=O)Nc2ccc(Cl)c(Cl)c2)CC1 [TCMDC-135932] | 87.86 |
| CNC(=O)c1cnc(Nc2ccc(OCC(O)CN(C)C)cc2)nc1Nc1cccc(OC)c1 (stereo not drawn) [TCMDC-141387] | 95.62 |
| CCC[C@@H]([C@@H](CC1CCCCC1)C(=O)N[C@H](C(=O)Nc1nccs1)C(C)(C)SCCOCCOCC)N(O)C=O [TCMDC-137777] | 29.4 |
| Oc1ccc(-c2ccccc2)cc1CN1CCCCC1 [TCMDC-125510] | 85.49 |
| CCN1CCC2(c3cccc(OC)c3)Cc3nc4ccccc4c(-c4ccccc4)c3CC2C1 (stereo not drawn) [TCMDC-138968] | 77.57 |
| Cc1cc2c(cc1C(F)(F)F)N(C(=O)Nc1cc(OCCN(C)C)cc(C(F)(F)F)c1)CC2 [TCMDC-139873] | 27.41 |
| N#Cc1ccc(-c2nc3c(N4CCCC4)cccc3n2CCNCc2ccccc2)cc1 [TCMDC-133433] | 30.7 |
| O=C(O)C(F)(F)F.O=C(O)Cc1ccc(-c2c[nH]c3ncc(-c4cccc5ncccc45)cc23)cc1 [TCMDC-136372] | 46.28 |
| O=C(O)C(F)(F)F.c1cc(-c2ccc(CNCCCN3CCOCC3)cc2)cc(-c2nc3ccccc3[nH]2)c1 [TCMDC-132548] | 54.17 |
| c1csc(-c2nc(N3CCCCC3)ncc2-c2ccsc2)n1 [TCMDC-125370] | 9.865 |
| COc1cccc(C(=O)Nc2ccc(-c3nc4ccccc4[nH]3)cc2)c1 [TCMDC-124429] | 5.991 |
| O=S(=O)(c1ccc(OCc2ccc(Cl)cc2)cc1)c1cc2c(cc1OCc1ccccc1)CCN(C1CCC1)CC2 [TCMDC-135998] | 60.24 |
| CCCc1ccc(NC(=O)c2cccc(CN3CCCN(Cc4cccc(O)c4)CC3)c2)cc1 [TCMDC-135978] | 12.81 |
| O=C(NCCc1cccc(F)c1)c1cc(Br)cc(N2CCN(c3ccncc3)CC2)c1 [TCMDC-135145] | 3.253 |
| Nc1ncc(-c2ccsc2)c2ccc(-c3cnc[nH]3)cc12 [TCMDC-135369] | -1.546 |
| O=C(Nc1ccccc1)N(Cc1cccc(-c2cccc(CNCc3ccc4c(c3)OCO4)c2)c1)C1CCN(Cc2ccccc2)CC1 [TCMDC-140590] | 57.66 |
| Cc1cc2c(cc1C(F)(F)F)N(C(=O)Nc1ccc(C(=O)NCCN3CCCC3)cc1)CC2 [TCMDC-139870] | 3.174 |
| CC(NC(=O)c1cc(-c2ccccc2)nc2c1cnn2C(C)C)C1CC1 (stereo not drawn) [TCMDC-125054] | 5.318 |
| CN(C)CC1CCCN1Cc1ccccc1-c1cnn(C)c(=O)c1Oc1ccccc1F (stereo not drawn) [TCMDC-135099] | 9.933 |
| N#Cc1ccc(NC(=O)NC2CCN(CCCCCNC(=O)/C=C/c3ccc(Cl)c(Cl)c3)CC2)cc1 [TCMDC-135705] | -23.68 |

| Structure (SMILES) | % Inhibition [%] |
| --- | --- |
| N#Cc1ccc(N2CCN(Cc3cccc(-c4ccc(-c5nc6ccccc6[nH]5)cc4)c3)CC2)nc1.O=C(O)C(F)(F)F [TCMDC-133937] | 5.421 |
| COCCN1CCC(N(Cc2ccc(-c3ccc(C(F)(F)F)cc3)cc2)C(=O)Cn2c(CCc3cccc(F)c3F)cc(=O)c3c2CCC3)CC1 [TCMDC-141266] | 34.4 |
| COc1ccc2ccc(F)c(CC(=O)N3CCOC(CNCc4cccc(-c5ccsc5)n4)C3)c2n1 (stereo not drawn) [TCMDC-135027] | 10.39 |
| COc1c(C2CCN(CCCCNC(=O)c3oc(-c4ccc(Cl)cc4)cc3CO)CC2)ccc2c1CCCC2 [TCMDC-134829] | -10.73 |
| CC(C)CNCc1cccc(-c2ccc(CN(CCCN3CCN(C)CC3)C(=O)CCC3CCCC3)cc2)c1 [TCMDC-140558] | 107.6 |
| CCCNC(=O)C1CCN(C(c2ccc(Cl)cc2)c2ccc(Cl)cc2)CC1 [TCMDC-135518] | 16.22 |
| COc1c(C2=CCN(CCCCNC(=O)c3ccc(-c4ccc(C#N)cc4)cc3)CC2)c(C)cc2c1C(C)(C)CCC2(C)C [TCMDC-135480] | 3.716 |
| CC(C)(C)c1cc2cc(Nc3ccnc4cc(-c5nccs5)ccc34)ccc2[nH]1 [TCMDC-138349] | 14.13 |
| COc1cccc(CNC(=O)NC2CCN(c3ccnc(Nc4cc(OC)c(OC)c(OC)c4)n3)C2)c1 (stereo not drawn) [TCMDC-133628] | 38.97 |
| O=C(/C=C/c1ccc(Cl)c(Cl)c1)N1CCC2CC(N3CCC(c4c[nH]c5ccccc45)CC3)CCC2C1 (stereo not drawn) [TCMDC-139677] | -29.29 |
| CC(CN1CCN(C)CC1)C(=O)Nc1ccc(-c2ccc(-c3nc4ccccc4[nH]3)cc2)cc1 (stereo not drawn) [TCMDC-137148] | 72.16 |
| CN(C)CCNC(=O)c1ccc2c(c1)n(C1CCN(S(=O)(=O)c3ccc(-c4ccccc4)cc3)CC1)c(=O)n2CC1CCCCC1 [TCMDC-135414] | 22.96 |
| CCOC(=O)c1ccc(NC(=O)Nc2ccc(Cn3ncc(N4CCCNCC4)c(Cl)c3=O)cc2)cc1 [TCMDC-133330] | -19 |
| CC(=O)Nc1ccc(CN2CCC(CNC(=O)c3cc(-c4cccc(C(F)(F)F)c4)cs3)C2)cc1.O=C(O)C(F)(F)F (stereo not drawn) [TCMDC-134456] | 0.3319 |
| CCCNCc1ccc(-c2ccc(CN(CCOC)C(=O)CC3CCCC3=O)cc2)nc1 (stereo not drawn) [TCMDC-141532] | 3.565 |
| CCCCCOc1ccc(NC2=CC(=O)C(=O)c3ccccc32)cc1 [TCMDC-125724] | -1.294 |
| O=C(Nc1ccc(OC2CCN(Cc3ccsc3)C2)c(Cl)c1)c1cccs1 (stereo not drawn) [TCMDC-133948] | 17.98 |
| CCN(CCCN1CCCCC1)c1cc(C)nc(Nc2ccc(C(F)(F)F)cc2)n1 [TCMDC-132435] | 28.95 |
| COc1cc2nc(N3CCC(CNC(=O)c4ccc(-c5cccc(C#N)c5)cc4)CC3)nc(N)c2cc1OC [TCMDC-138730] | 76.59 |
| CCNc1cc(C(=O)NC(Cc2ccccc2)C(O)CNC(C)(C)CCCC(C)C)c(F)c(N2CCCS2(=O)=O)c1 (stereo not drawn) [TCMDC-135210] | 12.17 |
| COc1ccc2nccc([C@@H](O)CN3CCC(NCCNc4ccccn4)CC3)c2c1 [TCMDC-140562] | 28.84 |
| COc1ccc2nccc([C@@H](O)CN3CCC(NCCOc4cc(C(F)(F)F)ccc4F)CC3)c2c1 [TCMDC-140658] | 14.45 |
| O=C(CSc1nc2ccc([N+](=O)[O-])cc2s1)Nc1ccccc1-c1ccccc1 [TCMDC-124341] | 43.04 |
